{
  "source": "PubChem BioAssay (NCATS)",
  "note": "Inconclusive results are not listed. A number with no mark means an inactive call. Calls follow the shape of the dose curve; as a rule, active = well fitted inhibition curve with a large enough effect; inconclusive = small, poorly fitted or top-dose-only effect; inactive = flat fitted curve, though single readings scatter. % is scaled to controls: 0 for no effect and ±100 for the full control effect.",
  "data": [
    {"target": "Calcium and integrin-binding protein 1 (Homo sapiens) (UniProt Q99828)", "sequence (Q99828 whole entry, looked up)": "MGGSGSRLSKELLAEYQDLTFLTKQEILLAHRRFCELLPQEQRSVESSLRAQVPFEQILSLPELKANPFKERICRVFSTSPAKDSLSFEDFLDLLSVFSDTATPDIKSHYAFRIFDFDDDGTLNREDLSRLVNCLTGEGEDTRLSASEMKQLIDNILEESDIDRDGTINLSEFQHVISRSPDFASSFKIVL", "assay": "Primary qHTS for Identification of Calcium Integrin Binding Protein 1 (CIB1) Competitor (AID 1508620);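 also: GST tagged CIB1 binding a fluorescein labelled alphaIIb integrin peptide tracer; top concentration of the series differs between compounds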", "settings": "CIB1-GST / FITC-alphaIIb peptide fluorescence polarization; series mostly up to 114 µM; activity change, negative = inhibition: at the top concentration", "summary_of_the_method": "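CIB1-GST (1 uM final) and compound incubated 15 min at room temperature before adding FITC-alphaIIb peptide tracer (100 nM final). Competition for binding read by fluorescence polarization (ex 480, em 540) after another 15 min at room temperature.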", "units": {"activity change, negative = inhibition": "%"}, "values": [
      {"smiles": "CCOc1ccc(CCNC(=O)c2cc3cccnc3n2Cc2cccc(C)c2)cc1OCC", "activity change, negative = inhibition": -0.53},
      {"smiles": "S=P(c1ccccc1)(c1ccccc1)c1c(-c2ccccc2)[nH]c2ccccc12", "activity change, negative = inhibition": -1.4},
      {"smiles": "CN1CCN(c2cnc3c(O)ccc(C(=O)O)c3c2)CC1", "activity change, negative = inhibition": -5.74},
      {"smiles": "CCOc1ccc(CCNC(=O)c2cc3ccccc3n2Cc2cccc(C)c2)cc1OCC", "activity change, negative = inhibition": -1.3},
      {"smiles": "Cn1cc(Br)c(C2N=C(Nc3nc4ccccc4o3)NC3=C2C(=O)CCC3)n1", "note": "(stereo not drawn)", "activity change, negative = inhibition": -18.2},
      {"smiles": "CCOc1ccc(CCNC(=O)c2cc3sccc3n2CCN(C)C)cc1OCC", "activity change, negative = inhibition": -3.54},
      {"smiles": "CCOc1ccc(CCNC(=O)c2cc3ccncc3n2Cc2cccc(C)n2)cc1OCC", "activity change, negative = inhibition": 0.567},
      {"smiles": "Cc1cccc2nc(NC3=NC(c4[nH]ncc4Cl)C4=C(CCCC4=O)N3)oc12", "note": "(stereo not drawn)", "activity change, negative = inhibition": -1.05},
      {"smiles": "Cc1ccccc1C(=O)N1CCc2cc(N3CCC(NC(=O)Cc4ccccc4)C3)ccc21", "note": "(stereo not drawn)", "activity change, negative = inhibition": -8.34},
      {"smiles": "Oc1cccc2cc(N3CCNCC3)cnc12", "activity change, negative = inhibition": -9.6},
      {"smiles": "COc1cccc(CNc2ccc(S(=O)(=O)Nc3nccs3)cc2)c1OC", "activity change, negative = inhibition": -0.418},
      {"smiles": "S=P(c1ccccc1)(c1ccccc1)c1c[nH]c2ccccc12", "activity change, negative = inhibition": -1.68},
      {"smiles": "CCc1nn2c(=O)c(C)c(N3CCNCC3)nc2s1", "activity change, negative = inhibition": -4.71},
      {"smiles": "CCOc1ccc(CCNC(=O)c2cc3sccc3n2Cc2ccc(F)cc2F)cc1OCC", "activity change, negative = inhibition": 1.8},
      {"smiles": "CN1CC[C@@]2(C)c3cc(O)ccc3N(C)C2O1", "note": "(stereo partly drawn)", "activity change, negative = inhibition": -5.62},
      {"smiles": "Cc1cccc(-n2cnc3cc(C(=O)N4CCCC(C)C4)ccc32)c1", "note": "(stereo not drawn)", "activity change, negative = inhibition": -2.29},
      {"smiles": "CCc1nn2c(=O)cc(N3CCN(C)CC3)nc2s1", "activity change, negative = inhibition": -4.59},
      {"smiles": "O=S(=O)(Nc1ccccc1)c1ccc(NCc2ccc(Br)cc2O)cc1", "activity change, negative = inhibition": -7.07}
    ]}
  ]
}
